This is an account of results in PubChem BioAssay (NCI).

About 83,000 compounds went through this panel and 20% of them were active in at least one assay; those are over-represented in the sample as a whole.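 How to read the values: 0–100, growth inhibition (40 = 60% inhibited); 0, no net growth; -100 to 0, cell death (-40 = 40% of starting cells died; -100 = all dead).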 A number with no mark means an inactive call. The source made the active and inactive calls. How the source made its calls: active means growth percent below 10; inactive means the rest.

Holding throughout (assay): NCI-60 one-dose screen, 48 h (100 = growth as untreated, 0 = no growth, -100 = all killed)
Holding throughout (settings): 10 µM unless noted

The test system of test [1] is RPMI-8226 leukemia.
Test [2] has as its system OVCAR-8 ovarian.
For test [3], the system named is OVCAR-5 ovarian.
The subject of test [4] is OVCAR-4 ovarian.
Test [5] relates to SK-OV-3 ovarian.
Test [6] concerns IGROV1 ovarian.
Test [7] relates to OVCAR-3 ovarian.
For test [8], the system named is HS 578T breast.
Test [9] relates to NCI/ADR-RES ovarian.
Test [10] has as its system SR leukemia.

For the molecule `CCC(=O)OC1=CN2C(=NC(c3ccc(N)cc3)=CC2c2cc(OC)c(OC)c(OC)c2)S1` (stereo not drawn), the growth in test [1] was 17.9%; in test [2], 36.6%; in [3], 77.7%; in test [4] it was 57.3%; in test [5], 68.1%; in test [6], 65.4%. Moreover, the growth in test [7] is 24.1%; in [8], 49%; in test [9], 66.9%.
In the case of `O=C1/C(=C/c2ccccc2)CN(C(=O)CCN2CCC(=NO)CC2)C/C1=C\c1ccccc1`, the growth in test [1] is -28.6% (active); in test [2], 13.6%; in test [3], 5.29% (active); in test [4] it was 15.3%; in [5] it was 77.5%; in test [6], -5.65% (active). Moreover, the growth in test [7] was -27% (active); in test [8] it was 17%; in test [9] it was 14.6%.
Regarding `Cc1[nH]c2ccc(F)cc2c1CCNC(=O)C1CCN(C(=O)c2ccccc2)C1` (stereo not drawn), the growth was 96.3% [25 µM] in [10]; 101% [25 µM] in test [2]; 81.8% [25 µM] in test [3]; 85.5% [25 µM] in [4]; 90.4% [25 µM] in test [6]; 101% [25 µM] in test [7]. For the same molecule, the results for the growth in test [8] and in [9] were 90.9% [25 µM] and 97.6% [25 µM], respectively.
As to `COc1ccc(C(=O)NC(=O)Nc2cc3c(cc2F)/C(=C/c2[nH]c(C)c(CCC(=O)O)c2C)C(=O)N3)c(F)c1`, the growth in [1] is -2.09% (active); in test [2], 6.72% (active); in [3], 63.1%; in test [4], 80.3%; in test [5] it was 60.5%; in test [6], 37.4%. Moreover, the growth in test [7] is 36.8%; in [8], 16.3%; in test [9], 83.9%.
Turning to `Cc1ccc(N2CCN(C(C)C(N)=O)CC2)cc1` (stereo not drawn), the growth in test [1] was 96.8%; in test [2] it was 106%; in [3], 99%; in [4], 104%; in [5], 114%; in test [6], 112%. Further, the growth was 106% in test [7], 117% in [8] and 106% in test [9].
On to `O=C(O)C1CCCCN1c1nc(Cl)nc(Cl)n1` (stereo not drawn), for which the growth in test [10] was 118%; in test [2] it was 99.3%; in test [3] it was 105%; in [5], 99.9%; in test [6], 106%; in [7], 108%. In addition, the growth in test [8] was 103%; in test [9], 101%.
`N/C(=N\S(=O)(=O)c1ccccc1)Nc1nc2ccccc2s1`: the growth is 88.6% in [1]; 87.6% in [2]; 96.9% in test [3]; 100% in [4]; 85.4% in test [5]; 90.8% in test [6]. Also, the growth in test [7] was 107%; in [8] it was 98.2%; in [9], 91.8%.
Regarding `COc1ccc(Nc2ncccc2C(=O)NCc2cn(Cc3cccc(Oc4ccccc4)c3)nn2)c(OC)c1`, the growth is 35.5% in test [1]; 43.4% in test [2]; 51.1% in test [3]; 54.9% in test [4]; 21.6% in test [5]; 48% in test [6]. Also, the figures for the growth in [7], in test [8] and in test [9] were -57.8% (active), 15.3% and -10% (active), respectively.
Take `CN(C[C@H]1Cc2c(cccc2N2CCN(Cc3ccccn3)CC2)CN1)[C@H]1CCCc2cccnc21`: the growth in [1] was 64.5%; in test [2], 42.7%; in test [3], 71%; in test [4] it was 72.6%; in [5], 51.2%; in test [6], 49.2%. Besides, the results for the growth in test [7], in [8] and in [9] were 64.9%, 92.2% and 28.1%, respectively.
As for `O=C(Nc1cccc(-n2cc(-c3ccncc3)c(-c3ccc(Cl)c(O)c3)n2)c1)Nc1cc(C(F)(F)F)cc(C(F)(F)F)c1`, the growth in test [1] is -10.9% (active); in [2], -12.2% (active); in test [3], -32.9% (active); in test [4], 0.865% (active); in test [5], -24.3% (active); in test [6], 4.8% (active). Besides, the growth was -67.5% (active) in [7], -26% (active) in test [8] and 4.72% (active) in test [9].
Consider `Cc1ccc(CSC(=N)N)cc1C`, for which the growth was 78.7% in test [1]; 109% in test [2]; 114% in test [3]; 101% in [4]; 111% in test [5]; 106% in [6]. Further, the growth was 116% in test [7], 103% in [8] and 98.8% in test [9].
On to `COc1ccc(-c2c(N)n[nH]c2-c2cc(OC)c(OC)c(OC)c2)cc1`, for which the growth was 27% in test [1]; 21.2% in test [2]; 37.5% in test [3]; 47.7% in test [4]; 15.4% in [5]; 26.9% in test [6]. Also, the results for the growth in test [7], in test [8] and in test [9] were -36.1% (active), -8.33% (active) and -20.2% (active), respectively.
As for `O=C(/C=C/c1c[nH]c2ccccc12)c1ccc(O)c(CN2CCN(c3ccc(F)cc3)CC2)c1`, the growth was 91% in [1]; 95.1% in test [2]; 90.8% in test [3]; 93.9% in [4]; 101% in test [5]; 106% in test [6]. In addition, the values for the growth in [7], in test [8] and in [9] were 103%, 108% and 103%, respectively.
`CN(CCCCN(C[C@H]1Cc2ncccc2CN1)[C@H]1CCCc2cccnc21)C1CCC(F)(F)CC1`: the growth is 92.5% in [1]; 85.6% in [2]; 79% in [3]; 108% in test [4]; 90.6% in [5]; 111% in [6]. For the same molecule, the growth is 98.4% in test [7], 105% in [8] and 85.8% in test [9].
Take `COC(=O)c1nc(-c2ccccc2)oc1S(=O)(=O)N1CCN(c2cccc(Cl)c2)CC1`: the growth in [1] was 36.6%; in test [2] it was 76.3%; in [3], 81.9%; in test [4] it was 103%; in test [5] it was 92.9%; in [6], 77.8%. The results for the growth in test [7], in [8] and in test [9] were 69.2%, 85.7% and 89.2%, respectively.
